# Laboratory results published in PubChem BioAssay AID463173 (ICCB-Longwood Screening Facility, Harvard Medical School, 2010).
# Hit rate of the full screen: of about 52,000 compounds, about 4,300 (8.3%) were called active. This is one part of a sample in which actives are shown more often than they occur. Values without a mark were called inactive. Rule as the data show it: active = survival mostly below about 52% (no sharp cut-off); inactive = mostly above about 56%.
# System: DeltatarO mutant
# Test: S. aureus survival, RN4220 and DeltatarO strains – OD600, teichoic acid synthesis inhibitors, primary screen (AID 463173)
# Details: S. aureus RN4220 wild type/DeltatarO growth, OD600, 18 h, active compounds read low, screened at 18.75 µg/mL (by protocol)
row,SMILES,survival
1,Cc1ccc2oc(-c3cccc(NC(=O)c4cccc5c(Cl)cccc45)c3)nc2c1,51% (active)
2,CCC(C)(C)NC(=O)C(NS(=O)(=O)c1cccs1)c1ccccc1 (stereo not given),84%
3,CCOc1ccc(-n2nc(CO)c(C(=O)NCC(C)O)n2)cc1 (stereo not given),39% (active)
4,CCCn1cnc2cc(NC(=O)c3cc(OC)c(OC)c(OC)c3)ccc21,66%
5,Cc1ccc(NC2=C(c3ccc(C(F)(F)F)cc3)C(=O)c3ccccc32)cc1C,69%
6,O=C(CSc1oc(-c2ccccc2)nc1S(=O)(=O)c1ccc(Br)cc1)c1ccccc1,58%
7,CCN(CC)CCNC(=O)c1ccc2c(c1)sc1nc(-c3ccc(F)cc3)cn12,29% (active)
8,Cc1ccc(C(C)C)c(OCC(=O)Nc2ccc(C(=O)OC3CCCCC3)cc2)c1,33% (active)
9,CCN(CC)c1ccc(NC(=O)CN2C(=O)c3cccnc3Oc3ccccc32)c(C)c1,116%
10,COc1ccccc1-c1c(C(F)(F)F)oc2c(CN3CCCCC3C)c(O)ccc2c1=O (stereo not given),62%
11,CCOc1ccc(C(=O)Nc2ccc3c(c2)OCCO3)cc1Br,37% (active)
12,O=C1COc2cc(S(=O)(=O)NCc3ccco3)c(Cl)cc2N1,98%
13,Cc1ccc(NC(=O)Cn2c(=O)n(Cc3ccc(F)cc3)c(=O)c3cccnc32)cc1C,91%
14,Cc1cc(NC(=O)OC2CCCC2)ccc1NC(=O)OC1CCCCC1,75%
15,O=C(CSc1nc2ccccc2nc1Cc1ccc(Cl)cc1)N1CCc2ccccc21,93%
16,Cc1nn(-c2ccccc2)c(-n2cccc2)c1C(=O)NCc1ccccc1Cl,2% (active)
17,N#CC1=C(N)SC(N)=C(C#N)C1CCC1CCCCC1,2% (active)
18,Cn1c(N2CCN(S(=O)(=O)c3ccc(Cl)cc3)CC2)nc2ccccc21,83%
19,Cc1ccc(CNC(=O)c2c(-c3cccc(Br)c3)noc2C)o1,87%
20,COC(=O)c1cccc(Nc2c(-c3ccc(OC)cc3)nc3nc[nH]n23)c1,64%
21,Cc1cccc(OC(=O)c2cc(-c3ccc4c(c3)OCCO4)on2)c1C,-1% (active)
22,CCC(=O)Nc1ccc(C(=O)Nc2c[nH]c(=O)[nH]c2=O)cc1,85%
23,Cc1ccc(CNS(=O)(=O)c2cc3[nH]c(=O)c(=O)[nH]c3cc2C)cc1,47% (active)
24,Cc1nc2nc(SCC(=O)O)nn2c(C)c1Cc1c(F)cccc1Cl,93%

row,SMILES,survival
1,CN1CCN(C(CNC(=O)c2ccccc2)c2ccc3c(c2)OCO3)CC1 (stereo not given),76%
2,Cc1cccc(CN2C(=O)c3ccccc3Sc3ccc(C(=O)NCc4cccs4)cc32)c1,93%
3,COc1ccc(-c2[nH]ncc2C(=O)NCc2cccc(Cl)c2)cc1,62%
4,Cc1cc(C)cc(Nc2cc(C)nc3nc(-c4ccco4)nn23)c1,94%
5,N#Cc1c(Nc2ccccc2)sc(C(=O)c2cccs2)c1N,75%
6,Cn1cc(-c2cc3n(n2)CCC(=O)N3CCCC(=O)Nc2ccccc2Cl)c2ccccc21,-5% (active)
7,O=C(Nc1cc(F)ccc1F)c1cnn2c(C(F)F)cc(-c3ccccc3)nc12,130%
8,CCOC(=O)c1cc(NC(=O)c2ccc(C)cc2)c(=O)n2c1oc1ccc(Cl)cc12,55%
9,N#Cc1c(NC(=O)c2ccccc2)oc(-c2ccccc2)c1-c1ccccc1,56%
10,Cc1ccc(CC(=O)NCc2nc(-c3ccccc3)no2)cc1,77%
11,CCOc1ccc(C(=O)N(Cc2nc(-c3cccc(C)c3)no2)C(C)C)cc1,0% (active)
12,Cc1ccc(C(=O)N2c3nc(-c4ccco4)nn3C3(CCCCC3)[C@@H]3CCCC[C@@H]32)cc1,59% (active)
13,CCN(CC)C(=O)Cn1c(=O)n(Cc2ccc(C(=O)NCc3ccccc3Cl)cc2)c(=O)c2ccccc21,115%
14,CCc1ccc2nc(N3CCCCC3)c(C#N)cc2c1,88%
15,COc1ccc(NC(=O)CN2CCN(Cc3ccccc3Cl)S2(=O)=O)cc1Cl,41%
16,O=C(c1ccccc1F)N1CCC(c2nc3c(nnn3Cc3cccc(F)c3)c(=O)[nH]2)CC1,47%
17,CCOC(=O)c1cccc(NC(=O)CCn2c(-c3ccc(F)cc3)cc(C(=O)OCC)c2C)c1,76%
18,COc1ccccc1-c1noc(-c2ccc(NCCc3ccccc3)c([N+](=O)[O-])c2)n1,37% (active)
19,Cc1nc2nc(NC(=O)c3cccc(Cl)c3)[nH]n2c(=O)c1Cc1ccccc1,111%
20,Cc1c(C(=O)Nc2ccccc2)sc2ncn(CC(=O)N3CCOCC3)c(=O)c12,87%
21,Cc1cccc2c1-c1sc(C(=O)N3CCN(c4cccc(Cl)c4)CC3)cc1CO2,66%
22,CCCCOc1ccc(Cn2c(=O)oc3ccccc32)cc1,127%
23,CCCCn1c(=O)c2oc3ccccc3c2n(CC(=O)Nc2cccc(Cl)c2C)c1=O,52%
24,CCOc1ccc(-n2c(CCC(=O)O)ccc2-c2ccc(Br)cc2)cc1,48% (active)

row,SMILES,survival
1,CCN(CC)CCOC(=O)c1ccc(Nc2c3c(nc4ccccc24)CCC3)cc1,94%
2,Cc1cc(Nc2cccc(C(F)(F)F)c2)ncn1,54%
3,COc1cccc(CN2C(=O)N(c3ccc(C)cc3)C(=O)C2CC(=O)Nc2cc(OC)cc(OC)c2)c1 (stereo not given),144%
4,CCOC(=O)C1CCCN(c2c(C(=O)c3ccc(OCC)cc3)cnc3ccccc23)C1 (stereo not given),-3% (active)
5,CS(=O)(=O)N(CC(=O)O)c1ccc(Cl)cc1,105%
6,COc1cccc(-n2c(SCC(=O)Nc3cccc(Cl)c3)nc3c(oc4ccccc43)c2=O)c1,85%
7,CC(C)c1ccc(Cc2cn3cc(-c4cc5ccccc5oc4=O)nc3s2)cc1,56%
8,Cc1ccccc1OCCCCn1c(C2CC(=O)N(c3ccccc3Cl)C2)nc2ccccc21 (stereo not given),76%
9,Cc1cc(C)cc(NC(=O)c2sc3nc[nH]c(=O)c3c2C)c1,91%
10,COc1cccc(CNC(=O)CN(C)S(=O)(=O)c2ccc3[nH]c4c(c3c2)CCCC4)c1,75%
11,N#CC1=C(N)OC2=C(CCc3ccccc32)C1c1ccccc1 (stereo not given),2% (active)
12,Cn1ccc2cc(S(=O)(=O)N3CCC(C(=O)NCCc4ccccc4)CC3)ccc21,89%
13,COc1ccc(-c2nc3ccccc3s2)cc1NC(=O)c1ccccc1OC,77%
14,CCC1SC(NC(=O)COc2ccc(OC)cc2)=NC1=O (stereo not given),104%
15,CCOc1ccccc1NC(=O)C1=C(C)Nc2ncnn2C1c1sccc1C (stereo not given),92%
16,Cc1cccn2c(Nc3ccccc3)c(-c3cccs3)nc12,89%
17,CCOCCc1nn2c(=O)cc(COC(=O)c3ccccc3NC(=O)CC(C)C)nc2s1,89%
18,O=C(CN1CCSc2ccccc21)N1CCCCC1,78%
19,CCOC(=O)c1ccc(NC(=O)c2cn(-c3ccccc3)nc2-c2ccc(Br)cc2)cc1,70%
20,COc1ccc(CNC(=O)C2CCN(S(=O)(=O)c3ccc(C)cc3)CC2)cc1,56% (active)
21,O=C(CCn1nc(-c2ccccc2)c2ccccc2c1=O)Nc1ccccc1,69%
22,CCc1ccc(NC(=O)c2sc3nc(C)c(Cl)c(C)c3c2NC(=O)c2ccccc2OC)cc1,130%
23,O=C(CCC(=O)N1CC2CCCN2c2ccccc21)NCc1ccccc1Cl (stereo not given),69%
24,Clc1ccc(-c2noc(-c3cccnc3NCc3ccco3)n2)cc1,61%

row,SMILES,survival
1,Cc1ccc(-n2ncc(C(=O)N3CCN(C4CCCCC4)CC3)c2C2CCN(C(=O)OC(C)(C)C)CC2)cc1C,85%
2,Cc1ccc(C)c(CNC(=O)c2ccc3c(c2)nc2n3CCOC2)c1,67%
3,Cc1ccc(CNC(=O)c2cc(=O)c3cc(C)ccc3o2)cc1,42% (active)
4,COc1cc2c(cc1OC)C(COc1ccc3c(C)cc(=O)oc3c1)N(C(=O)c1ccc(C)c(C)c1)CC2 (stereo not given),74%
5,Cc1ccc(-n2ncc3c(NCCC4=CCCCC4)ncnc32)cc1C,119%
6,O=C(Nc1ccc(Cl)c(-c2nc3cc(Cl)ccc3o2)c1)c1cc([N+](=O)[O-])ccc1N1CCOCC1,111%
7,Cc1ccc(C)c(NC(=O)c2cc(=O)c3cc(C)cc(C)c3o2)c1,70%
8,Cc1ccc(C)c(N2CCN(C(=O)c3cn(CC(C)C)c(=O)c4c3c3ccccc3n4C)CC2)c1,28%
9,COc1cccc(CNCCSc2nnnn2C)c1OCc1ccc(Cl)cc1,62%
10,CCCN(c1ccc(C(C)C)cc1)S(=O)(=O)c1ccc2c(c1)n(C)c(=O)c(=O)n2C,84%
11,CCOC(=O)c1cnc2c(ccc3ccccc32)c1Nc1cccc(C(F)(F)F)c1,36% (active)
12,COc1ccc(N2CCN(C(=O)c3ccc(NC(=O)c4nsc5ccccc45)cc3)CC2)cc1,84%
13,CCOc1ccc(NC(=O)CSc2nc3nc(C)c(Cc4ccccc4)c(C)n3n2)cc1,89%
14,COCCN1C(=O)N(c2cccc(OC)c2)C(=O)C1CC(=O)Nc1ccccc1 (stereo not given),139%
15,O=C(Cn1ncc2c3ccccc3n(Cc3ccccc3F)c2c1=O)NCc1ccccc1Cl,78%
16,COc1ccc2cc(CNc3ccccc3)c(=O)n(CC(=O)Nc3ccc(C)cc3C)c2c1,0% (active)
17,CCOc1cc(-c2ccc(OC(=O)c3ccccc3)c(OC)c2)cc(=O)c2c(C)oc(C)c12,89%
18,O=[N+]([O-])c1cc(-c2nc(-c3ccccc3)no2)ccc1NCc1ccco1,64%
19,COc1ccc(-c2nn[nH]n2)cc1,105%
20,COc1cccc2cc(C(=O)Nc3ccc(N4CCNCC4)cc3)c(=O)oc12,99%
21,Cc1ccc(N2CCN(C(=O)c3nn(C)c4c3CS(=O)(=O)c3ccccc3-4)CC2)c(C)c1,77%
22,COc1ccc2c(c1)c1c(c(=O)n(-c3ccc(OC)c(OC)c3)c(=O)n1Cc1ccc(C)cc1)n2C,73%
23,CCC(=O)Nc1nnc(S(=O)(=O)N2CCCCCC2)s1,89%
